We go through 37 compounds from PubChem BioAssay (NCATS).

Records with an inconclusive call do not appear. Entries that show only a call come without a potency. Activity calls are given as the source filed them. Calls follow the shape of the dose curve; as a rule, active = well fitted curve in the direction sought with a large enough effect; inconclusive = small, poorly fitted or top-dose-only effect, or another doubt; inactive = no such curve, though single readings can be large; an effect the other way counts as inactive or inconclusive.
Also: top concentration of the series differs between compounds.

Chain of Calcium and integrin-binding protein 1 (Homo sapiens) (Q99828 whole entry, looked up): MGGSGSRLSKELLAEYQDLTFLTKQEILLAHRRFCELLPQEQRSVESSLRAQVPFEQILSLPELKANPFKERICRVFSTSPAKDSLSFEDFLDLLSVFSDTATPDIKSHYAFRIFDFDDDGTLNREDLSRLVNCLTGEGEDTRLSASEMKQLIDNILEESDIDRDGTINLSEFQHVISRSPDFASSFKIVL

Tested on in the first assay: not listed separately
Description: Primary qHTS for inhibitors of La Crosse Virus (LACV) - induced cell death in SH-SY5Y cells (AID 1508616).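 Also: higher means more rescue of cells from virus-induced death.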 To be noted: SH-SY5Y LACV cytopathicity rescue, ATP luminescence, 6 d; series mostly up to 4.29 µM. The gist of the method: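 Luminescent ATP readout (ATPLite 1step, 5 min room temperature) measured rescue from LACV-induced death after 6 days of infection at 0.01 MOI; normalized to infected DMSO wells and uninfected DMSO wells.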
For orientation: qHTS replaces the single test concentration by a dilution series.
For the compound `NCCCC[C@H](N[C@@H](CCc1ccccc1)C(=O)O)C(=O)N1CCC[C@H]1C(=O)O`, the Potency entry is “inactive”.

Take `O=C(CCCN1CCC(O)(c2ccc(Br)cc2)CC1)c1ccc(F)cc1`: the Potency entry is “inactive”.

`CC(C)(C(=O)c1cccnc1)c1cccnc1`: the Potency result was “inactive”.

On to `C[n+]1c2cc(N)ccc2cc2ccc(N)cc21` (tested in a mixture with another compound), for which the Potency result is “inactive”.

Consider `CC(=O)Oc1ccc(C(=C2CCCCC2)c2ccc(OC(C)=O)cc2)cc1`, for which the Potency result was “inactive”.

Consider `CC(C)(Oc1ccc(Cl)cc1)C(=O)O`, for which the Potency entry is “inactive”.

With `CC1(C)O[C@@H]2C[C@H]3[C@@H]4CCC5=CC(=O)CC[C@]5(C)[C@@]4(F)[C@@H](O)C[C@]3(C)[C@]2(C(=O)CCl)O1`, the Potency entry is “inactive”.

For the compound `C[C@H](O)C(=O)Nc1c(I)c(C(=O)NC(CO)CO)c(I)c(C(=O)NC(CO)CO)c1I`, the Potency result was “inactive”.

`CC(C)(C)CC(C)(C)c1ccc(OCCOCC[N+](C)(C)Cc2ccccc2)cc1`: the Potency entry was “inactive”.

For the compound `CCCCCCCCCCCCCCNCCO`, the Potency result is “inactive”.

With `C=CCc1ccc(O)c(OC)c1`, the Potency result is “inactive”.

With `OC(CCN1CCCCC1)(c1ccccc1)c1ccccc1`, the Potency entry is “inactive”.

Take `C#C[C@]1(OC(C)=O)CC[C@H]2[C@@H]3CCC4=C[C@@H](OC(C)=O)CC[C@@H]4[C@H]3CC[C@@]21C`: the Potency result is “inactive”.

Turning to `COc1cc2c(cc1OC)C(C(C(=O)N(CCc1ccc(OC)c(OC)c1OC)CCc1ccc(OC)c(OC)c1OC)c1ccccc1)=NCC2` (stereo unspecified), the Potency result was “inactive”.

On to `C#C[C@]1(O)CC[C@H]2[C@@H]3CCc4cc(OC5CCCC5)ccc4[C@H]3CC[C@@]21C`, for which the Potency entry is “inactive”.

On to `NC(=O)CC[C@@H]1NC(=O)[C@H](Cc2ccccc2)NC(=O)[C@H](Cc2ccc(O)cc2)NC(=O)CCSSC[C@@H](C(=O)N2CCC[C@H]2C(=O)N[C@@H](CCCN=C(N)N)C(=O)NCC(N)=O)NC(=O)[C@H](CC(N)=O)NC1=O`, for which the Potency result was “inactive”.

`Nc1ccc(/C=C/c2ccc(N)cc2S(=O)(=O)O)c(S(=O)(=O)O)c1`: the activity change is 5.33% [at 0.0343 µM] (inactive).

Take `Cc1c(C)n(CCN(C)C)c2ccc(C(=O)OCCN(C)C)cc12`: the Potency entry is “inactive”.

As to `O=c1ccc2ccccc2o1`, the Potency result was “inactive”.

For the compound `CN(C)CC/C=C1/c2ccccc2COc2ccc(CC(=O)O)cc21`, the Potency result was “inactive”.

As for `Cc1c(C)n(Cc2ccccc2)c2ccc(C(=O)OCCN(C)C)cc12`, the Potency entry is “inactive”.

Regarding `CCOC(=O)c1cccc(N)c1`, the Potency result is “inactive”.

`COc1cc(/C=C/C(=O)O[C@H]2CC[C@]34C[C@]35CC[C@]3(C)[C@@H]([C@H](C)CCC=C(C)C)CC[C@@]3(C)[C@@H]5CC[C@H]4C2(C)C)ccc1O`: the Potency result is “inactive”.

As for `CCCCCCCCCCOCC(O)CN` (stereo unspecified), the Potency entry was “inactive”.

For the compound `CCCCS(=O)(=O)N[C@@H](Cc1ccc(OCCCCC2CCNCC2)cc1)C(=O)O`, the Potency result is “inactive”.

In the case of `NC(CS)C(=O)O` (stereo unspecified), the Potency result is “inactive”.

With `CN=C(NC#N)Nc1ccc(C2=NNC(=O)CC2C)cc1` (stereo unspecified), the Potency entry is “inactive”.

On to `CC(C)n1nc(-c2cc3cc(O)ccc3[nH]2)c2c(N)ncnc21`, for which the Potency entry is “inactive”.

As to `COc1cc2c(cc1OC)C(=O)C(CC1CCN(Cc3ccccc3)CC1)C2` (stereo unspecified), the Potency result is “inactive”.

For `CC(C)COC(=O)c1ccc(N)cc1`, the Potency result is “inactive”.

Consider `CN1CCN(C(c2ccccc2)c2ccccc2)CC1`, for which the Potency result is “inactive”.

For `CCOC(=O)COc1ccc2c(C)c(CCN(CC)CC)c(=O)oc2c1Cl`, the Potency entry is “inactive”.

As to `O=C1OCCN1/N=C/c1ccc([N+](=O)[O-])o1`, the Potency entry was “inactive”.

As to `O=C1[C@H]2CCCC[C@H]2C(=O)N1CCCCN1CCN(c2nsc3ccccc23)CC1`, the Potency entry is “inactive”.

Take `Cc1cccn2c(=O)c(-c3nnn[nH]3)cnc12`: the Potency result is “inactive”.

On to `CC[C@@H](CO)NCCN[C@@H](CC)CO`, for which the Potency result was “inactive”.

Regarding `NC(=O)c1cc[n+](CC2=C(C(=O)[O-])N3C(=O)[C@@H](NC(=O)Cc4cccs4)[C@H]3SC2)cc1`, the Potency entry was “inactive”.

A further assay has as its target Calcium and integrin-binding protein 1 (Homo sapiens) (UniProt Q99828). Description: Primary qHTS for Identification of Calcium Integrin Binding Protein 1 (CIB1) Competitor (AID 1508620).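 Also: GST tagged CIB1 binding a fluorescein labelled alphaIIb integrin peptide tracer.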 The note with it: CIB1-GST / FITC-alphaIIb peptide fluorescence polarization; series mostly up to 114 µM. The gist of the method:
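CIB1-GST (1 uM final) and compound incubated 15 min at room temperature before adding FITC-alphaIIb peptide tracer (100 nM final). Competition for binding read by fluorescence polarization (ex 480, em 540) after another 15 min at room temperature.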
Regarding `NCCCC[C@H](N[C@@H](CCc1ccccc1)C(=O)O)C(=O)N1CCC[C@H]1C(=O)O`, the Potency entry is “inactive”.

Turning to `CC(C)(C(=O)c1cccnc1)c1cccnc1`, the Potency entry is “inactive”.

As to `CC1(C)O[C@@H]2C[C@H]3[C@@H]4CCC5=CC(=O)CC[C@]5(C)[C@@]4(F)[C@@H](O)C[C@]3(C)[C@]2(C(=O)CCl)O1`, the Potency entry was “inactive”.

Regarding `C[C@H](O)C(=O)Nc1c(I)c(C(=O)NC(CO)CO)c(I)c(C(=O)NC(CO)CO)c1I`, the Potency result was “inactive”.

For the compound `CCCCCCCCCCCCCCNCCO`, the Potency result is “inactive”.

`OC(CCN1CCCCC1)(c1ccccc1)c1ccccc1`: the Potency entry was “inactive”.

In the case of `COc1cc2c(cc1OC)C(C(C(=O)N(CCc1ccc(OC)c(OC)c1OC)CCc1ccc(OC)c(OC)c1OC)c1ccccc1)=NCC2` (stereo unspecified), the Potency result was “inactive”.

With `NC(=O)CC[C@@H]1NC(=O)[C@H](Cc2ccccc2)NC(=O)[C@H](Cc2ccc(O)cc2)NC(=O)CCSSC[C@@H](C(=O)N2CCC[C@H]2C(=O)N[C@@H](CCCN=C(N)N)C(=O)NCC(N)=O)NC(=O)[C@H](CC(N)=O)NC1=O`, the Potency result was “inactive”.

Take `Nc1ccc(/C=C/c2ccc(N)cc2S(=O)(=O)O)c(S(=O)(=O)O)c1`: the activity change, negative = inhibition is -1.2% [at 1.07 µM] (inactive).

For `O=c1ccc2ccccc2o1`, the Potency entry is “inactive”.

Regarding `CN(C)CC/C=C1/c2ccccc2COc2ccc(CC(=O)O)cc21`, the Potency result is “inactive”.

Turning to `Cc1c(C)n(Cc2ccccc2)c2ccc(C(=O)OCCN(C)C)cc12`, the Potency result is “inactive”.

Turning to `CCOC(=O)c1cccc(N)c1`, the Potency result is “inactive”.

Regarding `COc1cc(/C=C/C(=O)O[C@H]2CC[C@]34C[C@]35CC[C@]3(C)[C@@H]([C@H](C)CCC=C(C)C)CC[C@@]3(C)[C@@H]5CC[C@H]4C2(C)C)ccc1O`, the Potency result is “inactive”.

Take `CCCCS(=O)(=O)N[C@@H](Cc1ccc(OCCCCC2CCNCC2)cc1)C(=O)O`: the Potency result was “inactive”.

For `NC(CS)C(=O)O` (stereo unspecified), the Potency result is “inactive”.

As to `CC(C)COC(=O)c1ccc(N)cc1`, the Potency result was “inactive”.

Consider `CN1CCN(C(c2ccccc2)c2ccccc2)CC1`, for which the Potency entry was “inactive”.

For `CCOC(=O)COc1ccc2c(C)c(CCN(CC)CC)c(=O)oc2c1Cl`, the Potency entry was “inactive”.

As for `O=C1OCCN1/N=C/c1ccc([N+](=O)[O-])o1`, the Potency entry is “inactive”.

For `O=C1[C@H]2CCCC[C@H]2C(=O)N1CCCCN1CCN(c2nsc3ccccc23)CC1`, the Potency result is “inactive”.

With `Cc1cccn2c(=O)c(-c3nnn[nH]3)cnc12`, the Potency entry is “inactive”.

With `CC[C@@H](CO)NCCN[C@@H](CC)CO`, the Potency entry was “inactive”.

On to `NC(=O)c1cc[n+](CC2=C(C(=O)[O-])N3C(=O)[C@@H](NC(=O)Cc4cccs4)[C@H]3SC2)cc1`, for which the Potency entry was “inactive”.
